# Laboratory results as given in PubChem BioAssay (NCATS).
# “And” between values parts separate entries of the source, which are not always exact repeats. Identical values can stand only once. Records with an inconclusive call do not appear. A call without a number means that no potency is given here. The source made the active and inactive calls. Unless noted, calls come from the whole dose curve.
# What was measured:
# [1] = Primary qHTS for Huh7 cytotoxicity: counterscreen for inhibitors of MERS-S pseudotyped particle cell entry (AID 1479147)
# [2] = Primary qHTS for inhibitors of MERS-S pseudo-typed particle cell entry (AID 1479149); note: nearly all actives have a fitted effect of over 60% in size; note: potency is the fitted concentration of half-maximal effect
# [3] = Primary qHTS for Vero E6 cytotoxicity: counterscreen for inhibitors of SARS-S pseudo-typed particle cell entry (AID 1479150)
# [4] = Confirmatory qHTS for VERO E6 Cytotoxicity Assay: Counterscreen for SARS-CoV-2 CPE Assay (AID 1508605); note: nearly all actives have a fitted effect of over 60% in size; note: potency is the fitted concentration of half-maximal effect
# [5] = Cytotoxicity counterscreen for inhibitors of SARS-CoV-2 cell entry (AID 1645845); note: nearly all actives have a fitted effect of over 50% in size
# Summary of the method: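 48 h compound treatment (after 1 h preincubation), HEK293-ACE2 cells, 37 C/5% CO2; ATP luminescence endpoint; normalized to cell wells and media blanks.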
# [6] = Primary qHTS to identify inhibitors of SARS-CoV-2 cell entry (AID 1645846); conditions: activity change, negative = inhibition: at 57.1 µM (top of the series) unless noted; note: nearly all actives have a fitted effect of over 45% in size; note: potency is the fitted concentration of half-maximal effect
# Summary of the method: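 Entry measured by luciferase signal 48 h after adding SARS-CoV-2-S pseudotyped MLV particles to HEK293-ACE2 cells preincubated 1 h with compounds. Normalisation: bald particles and spike particles.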
# [7] = Primary qHTS for inhibitors of La Crosse Virus (LACV) - induced cell death in SH-SY5Y cells (AID 1508616; active = well fitted curve in the direction sought with a large enough effect; an effect the other way counts as inactive or inconclusive;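 note: top concentration of the series differs between compounds; higher means more rescue of cells from virus-induced death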)
# Summary of the method: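 Luminescent ATP readout (ATPLite 1step, 5 min room temperature) measured rescue from LACV-induced death after 6 days of infection at 0.01 MOI; normalized to infected DMSO wells and uninfected DMSO wells.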
# [8] = molecular target: Calcium and integrin-binding protein 1 (Homo sapiens) (UniProt Q99828); assay: Primary qHTS for Identification of Calcium Integrin Binding Protein 1 (CIB1) Competitor (AID 1508620; active = well fitted curve in the direction sought with a large enough effect; an effect the other way counts as inactive or inconclusive;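 note: GST tagged CIB1 binding a fluorescein labelled alphaIIb integrin peptide tracer; top concentration of the series differs between compounds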)
# Sequence of Calcium and integrin-binding protein 1 (Homo sapiens) (Q99828 whole entry, looked up): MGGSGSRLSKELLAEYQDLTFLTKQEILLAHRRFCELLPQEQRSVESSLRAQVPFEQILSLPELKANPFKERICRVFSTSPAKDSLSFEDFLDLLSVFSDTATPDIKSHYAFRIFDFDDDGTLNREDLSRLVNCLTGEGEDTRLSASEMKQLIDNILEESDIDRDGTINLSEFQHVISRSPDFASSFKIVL
# Summary of the method: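 CIB1-GST (1 uM final) and compound incubated 15 min at room temperature before adding FITC-alphaIIb peptide tracer (100 nM final). Competition for binding read by fluorescence polarization (ex 480, em 540) after another 15 min at room temperature.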
# [9] = A High-Content qHTS Against Drug Library for the Identification of Small Molecules that Inhibit DYT1 Early Onset Primary Dystonia-Associated Cell Pathology (AID 1645839)
# Summary of the method: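 In this high-content image screen, delE TorsinA mislocalization in inducible Flp-In 293 cells is scored as %pathology, with cell count serving as the counterscreen. Compound exposure lasts 48 h under tetracycline induction in reduced-serum medium.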
# [10] = molecular target: Cytochrome P450 2D6 (Homo sapiens) (UniProt P10635); assay: Cytochrome P450 family 2 subfamily D member 6 (CYP2D6) small molecule antagonists: luciferase biochemical (cell-free) qHTS assay (AID 1645840; active = well fitted curve in the direction sought with a large enough effect in the repeat runs; an effect the other way counts as inactive or inconclusive; note: nearly all actives have a fitted effect of over 55% in size; note: potency is the fitted concentration of half-maximal effect)
# Sequence of Cytochrome P450 2D6 (Homo sapiens) (P10635 whole entry, looked up): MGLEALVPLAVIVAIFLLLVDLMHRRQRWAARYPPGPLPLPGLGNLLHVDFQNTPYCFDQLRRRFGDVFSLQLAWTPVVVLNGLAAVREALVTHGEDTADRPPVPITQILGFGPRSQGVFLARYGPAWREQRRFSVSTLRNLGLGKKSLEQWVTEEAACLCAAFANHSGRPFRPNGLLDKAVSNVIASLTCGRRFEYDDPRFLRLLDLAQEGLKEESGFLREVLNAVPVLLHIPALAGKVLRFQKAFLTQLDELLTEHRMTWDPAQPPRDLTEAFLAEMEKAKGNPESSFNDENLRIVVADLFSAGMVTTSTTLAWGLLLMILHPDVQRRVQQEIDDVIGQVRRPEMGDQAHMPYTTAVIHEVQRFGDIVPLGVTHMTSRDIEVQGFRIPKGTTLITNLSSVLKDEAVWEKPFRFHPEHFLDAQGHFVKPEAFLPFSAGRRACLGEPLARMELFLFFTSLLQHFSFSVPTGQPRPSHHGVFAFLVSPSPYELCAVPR
# Summary of the method: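 P450-Glo luminescent screen: recombinant CYP2D6 enzyme–proluciferin substrate mix preincubated with compound 10 min at room temperature, then NADPH regeneration added for 1 h at room temperature. Detection reagent added for 20 min; luciferin light read as relative luminescence units.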
# [11] = molecular target: Cytochrome P450 2C9 (Homo sapiens) (UniProt P11712); assay: Cytochrome P450 family 2 subfamily C member 9 (CYP2C9) small molecule antagonists: luciferase biochemical (cell-free) qHTS assay (AID 1645842; active = well fitted curve in the direction sought with a large enough effect in the repeat runs; an effect the other way counts as inactive or inconclusive; note: nearly all actives have a fitted effect of over 55% in size)
# Sequence of Cytochrome P450 2C9 (Homo sapiens) (P11712 whole entry, looked up): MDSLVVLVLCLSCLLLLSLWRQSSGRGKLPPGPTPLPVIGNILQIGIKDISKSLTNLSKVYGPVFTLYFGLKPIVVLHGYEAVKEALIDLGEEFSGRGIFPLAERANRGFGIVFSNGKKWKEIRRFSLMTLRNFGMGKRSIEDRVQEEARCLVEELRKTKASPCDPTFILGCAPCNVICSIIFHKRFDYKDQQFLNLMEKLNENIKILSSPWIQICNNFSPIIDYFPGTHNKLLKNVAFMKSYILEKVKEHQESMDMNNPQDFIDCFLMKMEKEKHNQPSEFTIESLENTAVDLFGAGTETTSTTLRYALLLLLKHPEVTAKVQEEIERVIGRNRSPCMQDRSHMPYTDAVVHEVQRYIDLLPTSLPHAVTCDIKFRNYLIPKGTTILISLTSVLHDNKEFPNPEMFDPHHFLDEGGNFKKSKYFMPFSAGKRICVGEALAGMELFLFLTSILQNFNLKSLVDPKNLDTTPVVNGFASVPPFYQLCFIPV
# Summary of the method: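 Luminescence, after 20 min with luciferin detection reagent, reflected CYP2C9 turnover during a 1 h NADPH-driven reaction at 37C. Enzyme-substrate mix contained 0.4% bovine serum albumin and was preincubated with compound 10 min at room temperature.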
# [12] = molecular target: Cytochrome P450 3A4 (Homo sapiens) (UniProt P08684); assay: Cytochrome P450 family 3 subfamily A member 4 (CYP3A4) small molecule antagonists: luciferase qHTS assay (AID 1645841; active = well fitted curve in the direction sought with a large enough effect in the repeat runs; an effect the other way counts as inactive or inconclusive; note: nearly all actives have a fitted effect of over 45% in size)
# Sequence of Cytochrome P450 3A4 (Homo sapiens) (P08684 whole entry, looked up): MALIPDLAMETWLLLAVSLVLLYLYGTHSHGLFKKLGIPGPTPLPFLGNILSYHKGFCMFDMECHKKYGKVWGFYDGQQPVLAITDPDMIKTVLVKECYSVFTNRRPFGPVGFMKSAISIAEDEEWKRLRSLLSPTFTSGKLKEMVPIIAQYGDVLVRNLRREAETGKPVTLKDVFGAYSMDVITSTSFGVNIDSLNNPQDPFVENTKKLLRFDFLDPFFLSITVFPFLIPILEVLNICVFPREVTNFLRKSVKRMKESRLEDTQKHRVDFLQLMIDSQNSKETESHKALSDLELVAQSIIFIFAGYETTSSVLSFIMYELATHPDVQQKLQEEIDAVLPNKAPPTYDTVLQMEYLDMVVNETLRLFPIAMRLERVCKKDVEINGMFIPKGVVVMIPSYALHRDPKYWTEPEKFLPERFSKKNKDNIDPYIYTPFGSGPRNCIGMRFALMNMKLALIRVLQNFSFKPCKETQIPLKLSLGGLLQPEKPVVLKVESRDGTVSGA
# Summary of the method: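 Luminescent CYP3A4 activity readout: compounds plus enzyme-substrate mix 10 min at room temperature, reaction started with NADPH regenerating system for 1 h, stopped with detection reagent, read after 20 min. Ketoconazole served as control.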
# [13] = Confirmatory qHTS to identify inhibitors of SARS-CoV-2 cell entry (AID 1645844); note: potency is the fitted concentration of half-maximal effect; nearly all actives have a fitted effect of over 45% in size
# Summary of the method: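 Luminescence from a luciferase reporter, read 48 hr after pseudotyped-particle addition, gives entry signal, normalised to spike-bearing PP wells and bald PP lacking fusion protein wells. Cells are Expi293F stably expressing human ACE2, compound-pretreated 1 hr.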
# [14] = Primary qHTS for small molecule stabilizers of the endoplasmic reticulum resident proteome: Secreted ER Calcium Modulated Protein (SERCaMP) assay (AID 1508630; active = well fitted curve in the direction sought with a large enough effect; an effect the other way counts as inactive or inconclusive)
# Summary of the method: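 GLuc-SERCaMP-expressing SH-SY5Y cells, pretreated 16 h with compound, are challenged with thapsigargin to empty ER calcium stores; after 4 h, coelenterazine is added directly to the medium and luminescence is imaged.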
# [15] = molecular target: Calcium and integrin-binding protein 1 (Homo sapiens) (UniProt Q99828); assay: Validation qHTS for Identification of Calcium Integrin Binding protein 1 (CIB1) Competitor (AID 1508618; active = well fitted curve in the direction sought with a large enough effect; an effect the other way counts as inactive or inconclusive)
# Summary of the method: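 Displacement of FITC-alphaIIb peptide (100 nM) from CIB1-GST (1 uM) is monitored by polarization in quantitative HTS format; buffer carries 5 mM CaCl2 and 125 mM NaCl at pH 7.4, incubations are at room temperature.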
smiles,measurement,setting,value
Cc1ccc(-c2cc(C(F)(F)F)nn2-c2ccc(S(N)(=O)=O)cc2)cc1,Potency,[1],inactive
same,Potency,[2],inactive
same,Potency,[3],inactive
same,Potency,[4],inactive
same,Potency,[5],inactive
same,"activity change, negative = inhibition",[6],-19.2%
O=C1Nc2ccc(Cl)cc2[C@@](C#CC2CC2)(C(F)(F)F)O1,Potency,[1],inactive
same,Potency,[2],inactive
same,Potency,[3],inactive
same,Potency,[4],inactive
CC(C)NCC(O)c1ccccc1Cl (stereo not drawn),Potency,[1],inactive
same,Potency,[2],inactive
same,Potency,[3],inactive
same,Potency,[7],inactive
same,Potency,[8],inactive
same,Potency,[9],inactive
same,Potency,[10],11 µM (active)
same,Potency,[11],inactive
same,Potency,[5],inactive
same,Potency,[6],inactive
Oc1cc(Cl)ccc1Oc1ccc(Cl)cc1Cl,Potency,[1],inactive
same,Potency,[2],inactive
same,Potency,[3],inactive
same,Potency,[7],inactive
same,Potency,[8],inactive
same,Potency,[9],inactive
same,Potency,[10],8.64 µM (active) and 11 µM (active)
same,Potency,[6],25.1 µM (active)
Cc1[nH]cnc1CN1CCc2c(c3ccccc3n2C)C1=O,Potency,[1],inactive
same,Potency,[2],inactive
same,Potency,[3],inactive
O=c1[nH]cc(F)c(=O)[nH]1,Potency,[1],inactive
same,Potency,[2],8.91 µM (active)
same,Potency,[3],inactive
O=[N+]([O-])c1cc([As](=O)(O)O)ccc1O,Potency,[1],inactive
same,Potency,[2],inactive
same,Potency,[3],inactive
same,Potency,[7],inactive
same,Potency,[8],inactive
same,Potency,[9],inactive
same,Potency,[10],inactive
same,outcome,[12],inactive
same,Potency,[11],inactive
same,Potency,[5],inactive
same,"activity change, negative = inhibition",[6],-27.8%
CC/C(=C(\c1ccccc1)c1ccc(OCCN(C)C)cc1)c1ccccc1,Potency,[1],inactive
same,Potency,[2],7.08 µM (active)
same,Potency,[3],inactive
same,Potency,[4],10 µM (active)
same,Potency,[13],27.8 µM (active)
same,Potency,[5],inactive
CCCCc1oc2ccccc2c1C(=O)c1cc(I)c(OCCN(CC)CC)c(I)c1,Potency,[1],inactive
same,Potency,[2],10 µM (active)
same,Potency,[3],inactive
same,Potency,[4],inactive
same,Potency,[5],inactive
C=C1CC[C@@]2(O)[C@H]3Cc4ccc(O)c5c4[C@@]2(CCN3CC2CC2)[C@H]1O5,Potency,[1],inactive
same,Potency,[2],inactive
same,Potency,[3],inactive
same,Potency,[7],inactive
same,Potency,[8],inactive
same,Potency,[9],inactive
same,Potency,[10],2.75 µM (active)
same,Potency,[11],inactive
same,Potency,[5],inactive
Oc1ccccc1-c1ccccc1,Potency,[1],inactive
same,Potency,[2],inactive
same,Potency,[3],inactive
same,Potency,[7],inactive
same,Potency,[8],inactive
same,outcome,[14],inactive
same,Potency,[9],inactive
same,Potency,[10],inactive
same,Potency,[11],inactive
same,Potency,[5],inactive
same,Potency,[6],inactive
c1ccc2c(c1)Nc1ccccc1S2,Potency,[1],inactive
same,Potency,[2],inactive
same,Potency,[3],inactive
same,Potency,[7],inactive
same,Potency,[8],inactive
same,outcome,[14],inactive
same,Potency,[9],inactive
same,Potency,[10],inactive
same,Potency,[11],inactive
same,Potency,[5],inactive
same,Potency,[6],inactive
NCC(O)c1ccc(O)cc1 (stereo not drawn),Potency,[1],inactive
same,Potency,[2],inactive
same,Potency,[3],inactive
same,Potency,[7],inactive
same,Potency,[15],inactive
same,Potency,[8],inactive
same,outcome,[14],inactive
same,Potency,[9],inactive
same,Potency,[10],inactive
same,Potency,[11],inactive
same,Potency,[5],inactive
